Source: PubChem BioAssay (Tox21)
Inconclusive results are not listed. A call without a number means that no potency is given here. Active and inactive are the calls of the source. Unless noted, the call rests on the fitted dose curve; in most records, active means well fitted curve in the direction sought with a large enough effect in the repeat runs; inconclusive means weak or mixed curves; inactive means no such curve, though single readings can be large; an effect the other way counts as inactive or inconclusive.

How the values were obtained:
[1] = Human pregnane X receptor (PXR) small molecule agonists, qHTS cell viability counter screen (AID 1346977); further: nearly all actives have a fitted effect of over 50% in size
Method in brief: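 In each well, the PXR reporter HepG2 line was checked for viability: CellTiter-Fluor reagent added 23hr post-dosing, fluorescence read after 1hr incubation at 37C.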

[2] = Caspase-3/7 induction in HepG2 cells by small molecules, qHTS assay (AID 1346978); further: nearly all actives have a fitted effect of over 15% in size
Method in brief: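 Caspase-3/7 induction was measured by Caspase-Glo 3/7 luminescence (30 min, room temperature) after a 17 hr compound exposure of wild-type HepG2 cells seeded at 2,000 per well and pre-incubated 5 hr.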

[3] = Caspase-3/7 induction in CHO-K1 cells by small molecules, qHTS assay (AID 1346980); further: nearly all actives have a fitted effect of over 15% in size
Method in brief: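 Luminescent Caspase-Glo 3/7 read (30min, room temperature) quantified apoptosis induction. Cells were wild-type CHO-K1, treated with compound for 17hr at 37 C and 5% CO2.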

[4] = Caspase-3/7 induction in HepG2 cells by small molecules, qHTS cell viability counter screen (AID 1346981); further: series mostly up to about 92 µM; nearly all actives have a fitted effect of over 30% in size
Method in brief: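 CellTiter-Fluor fluorescence measured viability in the same wells used for Caspase-Glo 3/7. HepG2 (wild type) at 2,000 cells/well were pre-incubated 5 hr, dosed, and given reagent at 16 hr, with 1 hr further at 37C.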

[5] = target: Nuclear receptor subfamily 1 group I member 2 (Homo sapiens) (UniProt O75469); experiment: Human pregnane X receptor (PXR) small molecule agonists, qHTS assay (AID 1346982); further: nearly all actives have a fitted effect of over 35% in size; further: potency means the concentration at half of the fitted maximal effect
Chain of Nuclear receptor subfamily 1 group I member 2 (Homo sapiens) (O75469 whole entry, looked up): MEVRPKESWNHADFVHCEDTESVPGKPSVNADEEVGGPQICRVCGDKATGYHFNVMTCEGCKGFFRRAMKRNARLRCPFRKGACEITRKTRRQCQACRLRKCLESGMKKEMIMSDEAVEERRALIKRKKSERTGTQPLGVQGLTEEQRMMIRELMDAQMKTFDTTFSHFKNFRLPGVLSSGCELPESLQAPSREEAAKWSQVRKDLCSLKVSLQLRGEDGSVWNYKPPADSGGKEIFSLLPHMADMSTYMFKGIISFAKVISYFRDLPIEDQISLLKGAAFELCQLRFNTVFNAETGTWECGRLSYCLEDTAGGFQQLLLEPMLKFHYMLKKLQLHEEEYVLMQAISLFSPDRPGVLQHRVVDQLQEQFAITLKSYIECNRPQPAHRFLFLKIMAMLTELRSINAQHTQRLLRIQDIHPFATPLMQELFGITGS
Method in brief: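 Agonist mode: luminescence from ONE-Glo after 24 h compound exposure at 37C in HepG2 cells carrying hPXR-responsive CYP3A4 luciferase, plated in charcoal-stripped serum medium 5 h beforehand.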

[6] = target: Acetylcholinesterase (Homo sapiens) (UniProt P22303); experiment: Acetylcholinesterase (AChE) small molecule antagonists: colormetric cell-based qHTS assay (AID 1347395; calls by dose curve; further: nearly all actives have a fitted effect of over 30% in size; further: potency means the concentration at half of the fitted maximal effect)
Chain of Acetylcholinesterase (Homo sapiens) (P22303 whole entry, looked up): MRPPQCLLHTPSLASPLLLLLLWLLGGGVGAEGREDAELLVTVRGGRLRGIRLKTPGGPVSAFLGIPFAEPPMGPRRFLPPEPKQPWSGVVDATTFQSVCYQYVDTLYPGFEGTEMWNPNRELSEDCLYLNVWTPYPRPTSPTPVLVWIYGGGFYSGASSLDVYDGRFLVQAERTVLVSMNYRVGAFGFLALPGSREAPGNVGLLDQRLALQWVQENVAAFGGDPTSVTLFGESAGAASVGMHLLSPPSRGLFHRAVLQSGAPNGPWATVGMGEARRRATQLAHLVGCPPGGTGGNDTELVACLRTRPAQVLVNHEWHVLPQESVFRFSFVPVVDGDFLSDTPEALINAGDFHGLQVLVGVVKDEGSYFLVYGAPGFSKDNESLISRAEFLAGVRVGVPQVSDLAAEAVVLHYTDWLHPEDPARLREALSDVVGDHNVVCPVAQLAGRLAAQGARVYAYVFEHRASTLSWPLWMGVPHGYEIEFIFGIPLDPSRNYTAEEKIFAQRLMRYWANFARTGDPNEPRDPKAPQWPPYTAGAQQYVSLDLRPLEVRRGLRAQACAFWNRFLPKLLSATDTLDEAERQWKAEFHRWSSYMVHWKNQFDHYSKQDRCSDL
Method in brief: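 After overnight attachment at 37 C, SH-SY5Y cells get 30 min compound exposure; detection cocktail (acetylthiocholine, DTNB) then incubates 90 min at 37 C, and absorbance reflects AChE-generated thiocholine.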

[7] = target: Acetylcholinesterase (Homo sapiens) (UniProt P22303); experiment: Acetylcholinesterase (AChE) small molecule antagonists: enzyme-based qHTS assay (AID 1347397; calls by dose curve; further: nearly all actives have a fitted effect of over 55% in size; further: potency means the concentration at half of the fitted maximal effect); settings: Potency: AChE enzyme activity inhibition
Method in brief: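 Colorimetric DTNB readout of acetylthiocholine hydrolysis, 10 min at room temperature, after 30 min room-temperature exposure of 50 mU/mL recombinant human enzyme to compound; DMSO vehicle control.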

[8] = target: Acetylcholinesterase (Homo sapiens) (UniProt P22303); experiment: Acetylcholinesterase (AChE) small molecule antagonists: fluorescence cell-based qHTS assay (AID 1347398; calls by dose curve; further: nearly all actives have a fitted effect of over 50% in size; further: potency means the concentration at half of the fitted maximal effect); settings: Potency: AChE activity
Method in brief: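 Cellular AChE activity read as thiocholine from acetylthiocholine hydrolysis, detected by Thiolite Green fluorescence at 490/520 nm after 40 min at room temperature. Compounds were pre-incubated 30 min at 37 C on adherent SH-SY5Y cells.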

[9] = target: Acetylcholinesterase (Homo sapiens) (UniProt P22303); experiment: Acetylcholinesterase (AChE) small molecule antagonists: enzyme-based qHTS assay with human liver microsomes (AID 1347399; calls by dose curve; further: nearly all actives have a fitted effect of over 60% in size; further: potency means the concentration at half of the fitted maximal effect); settings: Potency: qHTS inhibition
Method in brief: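 Recombinant human AChE (50 mU/mL in the enzyme mix) and human liver microsomes (0.25 mg/mL final) were preincubated with compound and NADPH (0.25 mg/mL final) for 30 min at 37 C. Acetylthiocholine/DTNB was then added; thiocholine was read colorimetrically after 10 min at room temperature.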

[10] = target: Cytochrome P450 2C19 (Homo sapiens) (UniProt P33261); experiment: Cytochrome P450 Family 2 Subfamily C Member 19 (CYP2C19) small molecule antagonists: luciferase reporter qHTS assay (AID 1671197); further: nearly all actives have a fitted effect of over 65% in size; further: potency means the concentration at half of the fitted maximal effect
Chain of Cytochrome P450 2C19 (Homo sapiens) (P33261 whole entry, looked up): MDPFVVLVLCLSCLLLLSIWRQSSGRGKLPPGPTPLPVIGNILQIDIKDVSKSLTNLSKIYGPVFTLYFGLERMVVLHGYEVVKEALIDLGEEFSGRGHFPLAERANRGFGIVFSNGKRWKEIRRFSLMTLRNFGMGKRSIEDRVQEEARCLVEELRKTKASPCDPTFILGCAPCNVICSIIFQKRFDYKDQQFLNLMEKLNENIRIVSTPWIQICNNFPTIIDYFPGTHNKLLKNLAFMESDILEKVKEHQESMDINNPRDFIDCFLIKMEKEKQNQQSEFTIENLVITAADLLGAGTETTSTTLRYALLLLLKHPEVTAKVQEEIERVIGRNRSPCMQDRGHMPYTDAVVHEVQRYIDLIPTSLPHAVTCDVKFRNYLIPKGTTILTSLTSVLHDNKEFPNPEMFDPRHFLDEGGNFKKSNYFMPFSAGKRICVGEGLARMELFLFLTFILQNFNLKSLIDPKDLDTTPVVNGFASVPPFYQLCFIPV
Method in brief: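 Relative luminescence units recorded 20 min after the detection reagent stopped a 1 h, 37C CYP2C19 reaction on proluciferin substrate, which was started by NADPH regeneration following 10 min room-temperature compound preincubation; ketoconazole positive control.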

[11] = target: Voltage-gated inwardly rectifying potassium channel KCNH2 (Homo sapiens) (UniProt Q12809); experiment: Human Ether-a-go-go-Related Gene (hERG) channel small molecule antagonists: fluorescence cell-based qHTS assay (AID 1671200); further: nearly all actives have a fitted effect of over 50% in size; further: potency means the concentration at half of the fitted maximal effect
Chain of Voltage-gated inwardly rectifying potassium channel KCNH2 (Homo sapiens) (Q12809 whole entry, looked up): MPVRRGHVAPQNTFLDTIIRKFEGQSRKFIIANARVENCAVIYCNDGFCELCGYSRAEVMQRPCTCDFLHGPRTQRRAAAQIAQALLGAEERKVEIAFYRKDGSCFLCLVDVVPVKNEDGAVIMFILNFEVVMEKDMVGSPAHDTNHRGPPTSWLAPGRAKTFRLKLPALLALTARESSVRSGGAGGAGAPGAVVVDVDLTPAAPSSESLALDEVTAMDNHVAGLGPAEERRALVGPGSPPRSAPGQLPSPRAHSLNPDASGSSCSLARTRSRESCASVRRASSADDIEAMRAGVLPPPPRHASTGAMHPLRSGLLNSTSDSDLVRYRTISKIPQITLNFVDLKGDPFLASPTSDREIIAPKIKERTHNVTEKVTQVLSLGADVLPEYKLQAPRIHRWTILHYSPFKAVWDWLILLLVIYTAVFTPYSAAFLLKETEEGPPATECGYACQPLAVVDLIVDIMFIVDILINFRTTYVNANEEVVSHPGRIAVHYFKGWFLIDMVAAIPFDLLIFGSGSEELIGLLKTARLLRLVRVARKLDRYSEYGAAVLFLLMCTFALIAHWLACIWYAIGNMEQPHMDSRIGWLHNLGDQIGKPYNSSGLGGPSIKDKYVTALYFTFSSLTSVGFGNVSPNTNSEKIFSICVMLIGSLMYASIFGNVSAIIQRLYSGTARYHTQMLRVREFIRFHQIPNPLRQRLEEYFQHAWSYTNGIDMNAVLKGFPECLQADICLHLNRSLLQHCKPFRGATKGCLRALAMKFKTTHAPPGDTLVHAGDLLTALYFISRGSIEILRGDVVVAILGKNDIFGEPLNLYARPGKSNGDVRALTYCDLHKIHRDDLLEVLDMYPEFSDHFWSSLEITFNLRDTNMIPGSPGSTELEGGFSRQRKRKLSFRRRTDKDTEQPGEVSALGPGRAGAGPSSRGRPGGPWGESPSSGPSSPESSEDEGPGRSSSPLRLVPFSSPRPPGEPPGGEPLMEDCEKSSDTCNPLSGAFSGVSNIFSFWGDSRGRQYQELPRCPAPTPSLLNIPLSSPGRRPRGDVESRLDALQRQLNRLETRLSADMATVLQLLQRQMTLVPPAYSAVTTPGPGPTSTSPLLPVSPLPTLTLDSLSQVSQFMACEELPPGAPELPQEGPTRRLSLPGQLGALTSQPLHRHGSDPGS
Method in brief: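 In this thallium-flux screen, overnight-cultured U2OS cells bearing the channel are dye-loaded in darkness for an hour, rested 10 min at room temperature, and then monitored kinetically at 480/540 nm for two minutes post-stimulus.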

[12] = target: Cytochrome P450 3A4 (Homo sapiens) (UniProt P08684); experiment: Cytochrome P450 Family 3 Subfamily A Member 4 (CYP3A4) small molecule antagonists: luciferase reporter qHTS assay (AID 1671201); further: nearly all actives have a fitted effect of over 50% in size; further: potency means the concentration at half of the fitted maximal effect
Chain of Cytochrome P450 3A4 (Homo sapiens) (P08684 whole entry, looked up): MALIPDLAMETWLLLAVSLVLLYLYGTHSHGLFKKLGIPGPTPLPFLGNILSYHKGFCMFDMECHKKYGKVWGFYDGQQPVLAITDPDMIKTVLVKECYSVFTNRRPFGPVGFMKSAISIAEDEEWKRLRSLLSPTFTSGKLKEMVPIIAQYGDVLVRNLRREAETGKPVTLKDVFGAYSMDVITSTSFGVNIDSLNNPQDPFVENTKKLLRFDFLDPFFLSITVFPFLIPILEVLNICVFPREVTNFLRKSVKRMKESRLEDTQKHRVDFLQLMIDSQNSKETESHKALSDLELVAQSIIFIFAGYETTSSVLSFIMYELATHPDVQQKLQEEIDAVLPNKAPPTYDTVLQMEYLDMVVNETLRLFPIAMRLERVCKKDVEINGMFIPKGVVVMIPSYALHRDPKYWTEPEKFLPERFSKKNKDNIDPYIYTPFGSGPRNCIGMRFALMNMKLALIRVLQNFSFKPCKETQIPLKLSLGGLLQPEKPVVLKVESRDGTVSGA
Method in brief: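 CYP3A4 activity was followed with a P450-Glo proluciferin substrate. Test compounds in DMSO were preincubated 10 min; NADPH regeneration then ran 1 h, and light output was read 20 min after detection reagent.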

[13] = target: Nuclear receptor subfamily 1 group I member 2 (Homo sapiens) (UniProt O75469); experiment: CYP3A4 induction through human pregnane X receptor (PXR) by small molecules, qHTS assay (AID 1346984); further: nearly all actives have a fitted effect of over 40% in size
Method in brief: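 Read-out is luminescence after One-Glo addition, following a 3 hr, 37C incubation with Luciferin-IPA CYP3A4 substrate (3uM final). Before that, compounds were on DPX-2 cells (HepG2 co-transfected with PXR element plus CYP3A4-promoter luciferase) for 24 hr at 37C.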

[14] = target: Nuclear receptor subfamily 1 group I member 2 (Homo sapiens) (UniProt O75469); experiment: Human pregnane X receptor (PXR) activation by small molecules, qHTS assay (AID 1346985); further: nearly all actives have a fitted effect of over 40% in size
Method in brief: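 DPX-2 cells (HepG2 co-transfected with a PXR response element and a CYP3A4-promoter luciferase construct) were seeded at 2,000 per well, rested 5 hr at 37C, then exposed to DMSO-dissolved compounds for 24 hr. Activation was read as luciferase luminescence.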

[15] = target: Cytochrome P450 2C9 (Homo sapiens) (UniProt P11712); experiment: Cytochrome P450 Family 2 Subfamily C Member 9 (CYP2C9) small molecule antagonists: luciferase reporter qHTS assay (AID 1671198); further: nearly all actives have a fitted effect of over 50% in size; further: potency means the concentration at half of the fitted maximal effect
Chain of Cytochrome P450 2C9 (Homo sapiens) (P11712 whole entry, looked up): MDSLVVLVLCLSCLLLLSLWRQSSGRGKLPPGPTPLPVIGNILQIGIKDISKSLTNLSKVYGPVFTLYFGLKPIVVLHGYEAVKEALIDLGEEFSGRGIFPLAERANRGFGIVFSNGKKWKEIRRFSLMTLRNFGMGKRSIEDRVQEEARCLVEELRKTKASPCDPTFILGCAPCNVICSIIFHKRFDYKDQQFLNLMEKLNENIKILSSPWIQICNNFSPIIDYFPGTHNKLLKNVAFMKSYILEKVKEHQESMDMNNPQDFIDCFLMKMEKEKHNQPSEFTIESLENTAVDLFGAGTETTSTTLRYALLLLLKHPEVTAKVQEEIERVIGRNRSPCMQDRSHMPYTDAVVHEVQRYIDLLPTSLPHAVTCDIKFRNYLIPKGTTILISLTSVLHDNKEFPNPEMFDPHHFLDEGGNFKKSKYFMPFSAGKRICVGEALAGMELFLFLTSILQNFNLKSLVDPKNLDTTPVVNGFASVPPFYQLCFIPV
Method in brief: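 Enzyme-substrate mix preincubated with compound 10 min at room temperature; reaction started with NADPH regeneration solution, 1 h 37C. Luminescent luciferin product read after 20 min detection reagent.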

[16] = target: Cytochrome P450 1A2 (Homo sapiens) (UniProt P05177); experiment: Cytochrome P450 Family 1 Subfamily A Member 2 (CYP1A2) small molecule antagonists: luciferase reporter qHTS assay (AID 1671199); further: nearly all actives have a fitted effect of over 50% in size; further: potency means the concentration at half of the fitted maximal effect
Chain of Cytochrome P450 1A2 (Homo sapiens) (P05177 whole entry, looked up): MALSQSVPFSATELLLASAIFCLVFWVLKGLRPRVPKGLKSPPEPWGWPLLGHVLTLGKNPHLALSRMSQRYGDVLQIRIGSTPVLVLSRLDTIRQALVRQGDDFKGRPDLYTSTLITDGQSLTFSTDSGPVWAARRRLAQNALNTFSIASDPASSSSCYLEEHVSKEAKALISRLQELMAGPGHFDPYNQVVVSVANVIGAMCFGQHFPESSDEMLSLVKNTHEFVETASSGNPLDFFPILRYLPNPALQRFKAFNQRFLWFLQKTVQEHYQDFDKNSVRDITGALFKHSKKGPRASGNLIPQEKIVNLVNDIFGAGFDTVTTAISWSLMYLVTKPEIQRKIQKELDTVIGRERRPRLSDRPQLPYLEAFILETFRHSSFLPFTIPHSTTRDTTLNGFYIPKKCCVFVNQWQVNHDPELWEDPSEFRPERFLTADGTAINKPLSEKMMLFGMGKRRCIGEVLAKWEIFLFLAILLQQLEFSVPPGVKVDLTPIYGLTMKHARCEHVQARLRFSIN
Method in brief: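 Luminescence from luciferin formed by CYP1A2 from a proluciferin substrate, read 20 min after detection reagent. Compound was pre-incubated 10 min with enzyme-substrate, and reaction started with NADPH regeneration solution for 1 h at room temperature; furafylline control.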

[17] = target: Cytochrome P450 2D6 (Homo sapiens) (UniProt P10635); experiment: Cytochrome P450 Family 2 Subfamily D Member 6 (CYP2D6) small molecule antagonists: luciferase reporter qHTS assay (AID 1671196); further: nearly all actives have a fitted effect of over 50% in size; further: potency means the concentration at half of the fitted maximal effect
Chain of Cytochrome P450 2D6 (Homo sapiens) (P10635 whole entry, looked up): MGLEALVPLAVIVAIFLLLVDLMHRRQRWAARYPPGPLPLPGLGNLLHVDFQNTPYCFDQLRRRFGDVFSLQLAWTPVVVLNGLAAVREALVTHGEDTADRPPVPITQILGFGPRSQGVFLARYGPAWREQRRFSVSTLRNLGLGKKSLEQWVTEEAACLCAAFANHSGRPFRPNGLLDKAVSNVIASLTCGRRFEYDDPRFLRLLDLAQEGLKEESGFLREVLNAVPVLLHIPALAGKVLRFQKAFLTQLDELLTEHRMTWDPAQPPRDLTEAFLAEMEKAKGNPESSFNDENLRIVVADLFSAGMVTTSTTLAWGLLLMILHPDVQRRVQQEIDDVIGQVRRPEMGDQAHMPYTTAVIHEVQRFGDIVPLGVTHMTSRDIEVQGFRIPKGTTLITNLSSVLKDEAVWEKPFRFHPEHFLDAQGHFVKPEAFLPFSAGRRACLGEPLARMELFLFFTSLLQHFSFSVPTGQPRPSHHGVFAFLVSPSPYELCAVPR
Method in brief: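 CYP2D6 activity was followed as luminescence from its luciferin product after a 1 h NADPH-driven reaction at room temperature. Enzyme-substrate mix and compound were pre-incubated for 10 min, and the signal was read 20 min after adding detection reagent.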

Structure (SMILES)	Potency [1]	Potency [2]	Potency [3]	Potency [4]	Potency [5]	Potency [6]	Potency [7]	Potency [8]	Potency [9]	Potency [10]	Potency [11]	Potency [12]	Potency [13]	Potency [14]	Potency [15]	Potency [16]	Potency [17]
CCCCOP(=O)(O)OCCCC	inactive	inactive	inactive	inactive	inactive	inactive	inactive	inactive	inactive	56.4 µM (active)	inactive	inactive					
C#C[C@]1(O)C=C[C@H]2[C@@H]3CCC4=CC(=O)CC[C@@H]4[C@H]3CC[C@@]21CC	inactive	inactive	inactive	inactive	29.8 µM (active)	inactive			inactive	2.75 µM (active)	inactive		inactive	inactive	4.9 µM (active)	inactive	
O=[N+]([O-])c1ccc(CBr)cc1	inactive	inactive	inactive	inactive	inactive	inactive	inactive	inactive			inactive	inactive			inactive		inactive
O=C1OC(CCN2CCCCC2)OC1(c1ccccc1)c1ccccc1 (configuration not stated)	inactive	inactive	inactive	inactive	inactive	inactive	inactive	inactive	inactive	38.9 µM (active)	0.848 µM (active)				15.5 µM (active)		0.871 µM (active)
CCCCP(CCCC)CCCC	inactive	inactive	inactive	inactive	inactive	inactive	inactive	inactive	inactive	31.7 µM (active)							
CCOP(=S)(OCC)SCSc1ccc(Cl)cc1	inactive	inactive	inactive	inactive	10.9 µM (active)		inactive	inactive	inactive	0.502 µM (active)	inactive				1 µM (active)	8.94 µM (active)	11.2 µM (active)
CC1(C)C(=O)NC(=O)NC1=O	inactive	inactive	inactive	inactive	inactive	inactive	inactive	inactive			inactive	inactive			inactive	35.6 µM (active)	
COC(=O)C1=CCCN(C)C1	inactive	inactive	inactive	inactive	inactive	inactive	inactive		inactive	inactive					inactive	inactive	
CCCCN(CCCCO)N=O	inactive	inactive	inactive	inactive	inactive	inactive	inactive		inactive	inactive							inactive
CCOP(=S)(Oc1cnc(C(C)(C)C)nc1)OC(C)C (configuration not stated)	inactive	inactive	inactive	inactive	24.3 µM (active)	39.9 µM (active)	63.3 µM (active)	39.9 µM (active)	10 µM (active)	0.356 µM (active)					1.59 µM (active)	22.4 µM (active)	35.6 µM (active)
COc1ccc2c(c1OC)CN1CCc3cc4c(cc3C1C2)OCO4 (configuration not stated)	inactive	inactive	inactive	inactive	inactive	8.71 µM (active)	5.49 µM (active)	1.38 µM (active)		0.977 µM (active)			inactive	inactive	30.9 µM (active)	15.5 µM (active)	0.246 µM (active)
CC(C1CC1)C(O)(Cn1cncn1)c1ccc(Cl)cc1 (configuration not stated)	inactive	inactive	inactive	inactive	27.1 µM (active)	inactive	inactive	inactive	inactive	0.354 µM (active)	inactive				0.126 µM (active)		
CNNC	inactive	inactive	inactive	inactive	inactive	inactive	inactive	inactive	inactive	inactive					inactive		65.4 µM (active)
N#CCCC#N	inactive	inactive	inactive	inactive	inactive	inactive	inactive		inactive	inactive	inactive	inactive			inactive	inactive	inactive
Nc1cc2c3c(c1)C(c1ccccc1)=N[C@@H](NC(=O)c1cccnc1)C(=O)N3CC2	inactive	inactive	inactive	inactive	61.1 µM (active)	inactive	inactive					11.2 µM (active)			7.1 µM (active)	inactive	inactive
COC(C)(C)C	inactive	inactive	inactive	inactive	inactive	inactive	inactive		inactive	inactive	inactive				inactive		inactive
O=C(NCO)NCO	inactive	inactive	inactive	inactive	inactive	inactive	inactive	inactive	inactive	inactive		inactive			inactive	inactive	
